High-throughput results from PubChem BioAssay.
Compounds with a hit are over-represented: about 2.9% of the library has one in this group of screens.
HIF-2a inh: blocks HIF-2a reporter activity. AID 624352. 786-0 RCC cells HIF-2a reporter, luciferase luminescence, overnight. 360,000 compounds, 0.72% hits. inhibition, % at 18.8 µM;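 active means inhibition of the luminescence signal of 40% or more relative to plate controls, in a single-dose primary screen at 18.75 µM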
CF NFkB inh: cystic fibrosis NF-kB activation inhibition; KKLEB NF-kB-GFP reporter, PAF-induced, GFP fluorescence overnight; inhibition, % at 5 µM; 360,000 compounds, 0.86% hits;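 active means at least 50% inhibition at 5 µM, scaled per plate between neutral and stimulator controls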;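 further: PAF is a Pseudomonas aeruginosa culture filtrate used as stimulus; plate controls were PAF-stimulated DMSO wells for no effect and unstimulated DMSO wells for full effect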
KKLEB cytotox: CF airway cell cytotoxicity counter-screen | KKLEB CF airway cells viability, ATPlite luminescence, overnight; stronger effect = lower value; cells stimulated with P. aeruginosa culture filtrate | activity change (cytotoxicity), % at 5 µM | 360,000 compounds, 0.36% hits | AID 602141;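 active means corrected activity change at or below -50% at 5 µM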
Shn3 3UTR inh: reduces Shn3 3'UTR luciferase signal in osteoblasts; Clone20 osteoblast Shn3 3'UTR firefly luciferase, 24 h; inhibition, % at 12.5 µM; 360,000 compounds, 0.52% hits; AID 588674;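 active means mean inhibition of at least 75% with every replicate also reaching 75%; inconclusive means mean inhibition at least 75% but some replicate below; inactive means mean inhibition below 75%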;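 further: 0% = median of neutral control wells and 100% = pilot-screen positive control compound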
Peg3 promoter: reduces Peg3 promoter-driven luciferase expression in HeLa; HeLa PEG-Prom luciferase reporter, luminescence, overnight; AID 588405; 360,000 compounds, 1.7% hits; inhibition, % at 20 µM;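 active means inhibition of at least 50% at 20 µM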
EBV LMP1 NFkB: reduces LMP1-driven NF-kappaB luciferase signal | LMP1-induced NF-kappaB luciferase reporter cells, luminescence | inhibition, % at 12.5 µM | 350,000 compounds, 0.69% hits; in the data active means inhibition above about 41%; inconclusive means no clear call, values can overlap the other calls;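 further: 0% = neutral control wells and 100% = reference inhibitor control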
The depositor's hits bear a star; ? = inconclusive; · = no result shown; ! = not active in a repeat.

SMILES | HIF-2a inh | CF NFkB inh | KKLEB cytotox | Shn3 3UTR inh | Peg3 promoter | EBV LMP1 NFkB
Cc1cc(-c2ccccc2)cc(-c2ccccc2)[n+]1CCc1ccccc1 | -30 | -13 | 4 | 76 | -36 | 9
O=c1[nH]c(=S)[nH]c(O)c1N=Nc1ccc(S(=O)(=O)N2CCc3ccccc32)cc1 | 19 | 56* | -26 | -24 | 26 | 6
C[C@]12CCC3C(C1CCC2=O)[C@H](O)C[C@H]1C[C@@H](O)CC[C@]31C (stereo partly drawn) | 15 | 21 | -16 | -21 | 4 | -4
Brc1ccc2c(c1)C(OC1CN3CCC1CC3)c1ccccc1CS2 (stereo not drawn) | 21 | 20 | -24 | 5 | 110* | -26
CCC1([N+](=O)[O-])COP(=O)(NCc2cccnc2)OC1 (stereo not drawn) | 16 | -12 | 9 | -33 | 7 | -10
O=C(NCC(c1cccnc1)N1CCN(c2ccc(F)cc2)CC1)Oc1ccccc1 (stereo not drawn) | 20 | 3 | -6 | 45 | 14 | 8
NC(Cc1ccc(Cl)cc1)c1csc(Nc2ccccn2)n1 (stereo not drawn) | -27 | 24 | -15 | -8 | 73* | ·
ClCCN(CCCl)c1ccc(C=NNc2ncccn2)cc1 | -141 | -13 | 10 | -53 | -117 | 16
O=C(O)C1=CC2c3ccccc3C1c1ccccc12 | 15 | -6 | 4 | 2 | 27 | -1
Cc1cc(O)c2c(c1)C(=O)C13C(=C2O)C(=O)[C@H]2[C@@H](O)[C@@H]1[C@H]1[C@H](O)[C@@H]3C(=O)C3=C(O)c4c(O)cc(C)cc4C(=O)C312 (stereo partly drawn) | -18 | 79* | -14 | 58 | 19 | 12
COC(=O)C1=C(c2ccc(-c3ccccc3)c(F)c2)C[C@@H]2CC[C@H]1N2C(=O)NCCCOC(C)C | 20 | 17 | -18 | 26 | 6 | 19
Cc1nn(Cc2ccc(Cl)cc2Cl)c(Cl)c1C(=O)O | 12 | 1 | -4 | -2 | 4 | -2
CC1C(c2ccccc2)OC(=O)N1C (stereo not drawn) | 19 | -8 | 5 | -14 | 3 | -12
COc1ccc(-n2nnnc2C(c2ccccc2OC(F)(F)F)N2CCC3(CC2)C(=O)NCN3c2ccccc2)cc1 (stereo not drawn) | -13 | 5 | -3 | -5 | 57* | ·
CCOc1ccc(-c2cc(C)[n+](CCc3ccc(OC)c(OC)c3)c(-c3ccc(OCC)cc3)c2)cc1 | -10 | 14 | -16 | 19 | 59* | 10
COc1ccc(-n2nnnc2C(c2ccccc2OC(F)(F)F)N2CCC(n3c(=O)[nH]c4ccccc43)CC2)cc1 (stereo not drawn) | -39 | 18 | 3 | 8 | 85* | ·
Clc1ccc(C[n+]2c(-c3ccccc3)cc(-c3ccccc3)cc2-c2ccccc2)cc1 | 13 | 43 | -32 | 77 | 88* | ?
Cc1cccc(C)c1-n1nnnc1C(CCc1ccccc1)N1CCC(n2c(=O)[nH]c3ccccc32)CC1 (stereo not drawn) | 0 | 48 | -18 | 16 | 98* | ·
CC(Cc1ccccc1)[n+]1cc(/N=C(\[O-])Nc2ccccc2)on1 (stereo not drawn) | -29 | 8 | 1 | -2 | -12 | 7
CC1=C(N2CC2)C(=O)C(CO)=C(N2CC2)C1=O | 89* | 97* | -104* | 96* | 100* | 89*
COc1cc(O)cc2c1C(=O)OC(C)CCCC(=O)CCC/C=C\2 (stereo not drawn) | 10 | 22 | -17 | 14 | -10 | 3
CCOP(=O)(CCP(=O)(OCC)OCC)OCC.C[CH2][Sn]([Cl])([Cl])[CH2]C | -18 | 53* | 36 | 48 | -57 | -2
CCOC(=O)C1C(=O)NC2(C)CC1c1cc(OC)ccc1O2 (stereo not drawn) | 4 | 9 | 7 | 89* | 16 | -5
CCOC(=O)C1(c2ccccc2)CCN(CCc2ccc(NC(=O)CCC(=O)O)cc2)CC1 | 4 | -8 | -2 | 2 | -3 | -12
O=C(OC1CCN(CCCl)CC1)C(c1ccccc1)c1ccccc1 | 13 | 1 | 44 | 93* | 10 | 51*
SMILES | HIF-2a inh | CF NFkB inh | KKLEB cytotox | Shn3 3UTR inh | Peg3 promoter | EBV LMP1 NFkB
C=CCN1C(=O)/C(=C/c2cccs2)C(=O)NC1=S | 43* | -24 | -4 | -18 | 51* | 6
O=C(CN1CCOCC1)c1cccc2ccccc12 | -1 | 6 | -9 | -8 | 14 | 1
COc1cc2c(cc1OC)C1C(=O)c3ccc4c(c3OC1CO2)CC(C(C)C)O4 (stereo not drawn) | -24 | 9 | 11 | 85* | 16 | 17
O=C1NC(=O)N(Cc2ccco2)C(=O)/C1=C/c1ccc(-c2cccc([N+](=O)[O-])c2)o1 | 65* | 19 | -1 | 31 | 29 | 12
COc1cccc(CNCCc2c[nH]c3ccccc23)c1 | 11 | 0 | -4 | -5 | -13 | ·
COC(=O)C1=C(c2ccccc2)C[C@@H]2CC[C@H]1N2C(=O)NCCO | 2 | -16 | -3 | 21 | 2 | 4
CCOC(=O)[C@]12Cc3cc(C)ccc3[C@H]1N(C1CCCCC1)C(=O)c1cc(OC)ccc12 | 85* | · | · | · | · | ·
CCC(C)NC(=O)CCC(=O)OC1O[C@H]2OC3(C)CC[C@H]4[C@H](C)CCC(C1C)C24OO3 (stereo partly drawn) | 17 | 22 | -10 | 67 | 34 | -18
COc1ccc(CNCCc2c[nH]c3ccccc23)c(OC)c1C | 3 | 21 | -14 | 6 | 109* | 0
C/C1=C\[C@@H](C)C/C=C/[C@H]2[C@@H]3O[C@]3(C)[C@@H](C)[C@H]3[C@H](Cc4c[nH]c5ccccc45)NC(=O)[C@]32C(=O)/C=C/C(=O)[C@@H]1O | 76* | 73* | -53* | 88* | 98* | 19
C[N+](C)(C)CC#CCOC(=O)Nc1cccc(Cl)c1 | -3 | -2 | 17 | -3 | 84* | 82*
S=C=Nc1cccc(C2(N3CCCCC3)CCCCC2)c1 | -15 | 4 | -5 | -4 | 64* | -12
C[C@]12CCC3C(CC[C@H]4[C@@H](O)[C@H](O)CC[C@]34C)C1CCC2=O (stereo partly drawn) | -2 | -24 | 8 | -4 | 6 | 0
CN(CC=CCN(C)P(=S)(N1CC1)N1CC1)P(=S)(N1CC1)N1CC1 | 4 | -15 | 16 | 17 | 5 | 14
Cc1ccccc1-n1c(O)c(C(c2ccncc2)c2c(O)n(-c3ccccc3C)c(=O)[nH]c2=O)c(=O)[nH]c1=O | 18 | -8 | 1 | -38 | 9 | -6
CCC(c1nnnn1Cc1ccccc1)N1CCC(n2c(=O)[nH]c3ccccc32)CC1 (stereo not drawn) | -23 | 99* | -71* | 32 | 75* | ·
Cc1cccc(C(O)(C(=O)O)c2ccccc2)c1 (stereo not drawn) | 0 | 15 | -13 | -4 | 100* | 3
CCn1nc(/C=C/c2ccccc2)nc2c(=O)n(C)c(=O)nc1-2 | -20 | 76* | -22 | 98* | 94* | 72*
CCCN(CCC)C1CCc2ccc(O)cc2C1 (stereo not drawn) | -1 | 1 | -13 | -3 | 19 | 1
CC1OC(OC2CC(O)C3(CO)C4C(O)CC5(C)C(C6=CC(=O)OC6)CCC5(O)C4CCC3(O)C2)C(O)C(O)C1O (stereo not drawn) | 84* | 91* | -51* | -10 | 110* | 80*
Cc1cccc(Cn2cc(C=O)c3ccccc32)c1 | 11 | 7 | 2 | 33 | 69* | 51*
